Test results as given in the supplement of paper PMC8253809.
“And” between values parts separate entries of the source, which are not always exact repeats. Equal values may be shown once.

Tests used:
Experiment in all cases: growth inhibition (% activity, log2 RLU normalised to DMSO / staurosporine); higher = more growth inhibition
Settings in all cases: 33 µM
DIPGX29 = tested on: DIPGX29 (H3.3 K27M diffuse intrinsic pontine glioma line)
In short: (§1)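 For each approved drug, the growth-inhibition value is the replicate median of per-plate normalised CellTiter-Glo data. Luminescence was log2-transformed and expressed as % activity between solvent and positive control wells. Drugs were applied in triplicate at a single final concentration of about 33 μM for 7 days at 37 °C, 5% CO2 to pHGG cell lines and H9-derived neural stem cells.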

DIPGX37 = tested on: DIPGX37 (H3.3 K27M diffuse intrinsic pontine glioma line)
In short: as §1

DIPGX7 = tested on: DIPGX7 (H3.3 K27M diffuse intrinsic pontine glioma line)
In short: as §1

DIPGX9 = tested on: DIPGX9 (diffuse intrinsic pontine glioma line)
In short: as §1

HGGX39 = tested on: HGGX39 (paediatric high-grade glioma line)
In short: as §1

HGGX6 = tested on: HGGX6 (H3.3 G34R paediatric high-grade glioma line)
In short: as §1

HNSC = tested on: HNSC
In short: as §1

SUDIPGIV = tested on: SUDIPGIV (diffuse intrinsic pontine glioma line)
In short: as §1

SUDIPGVI = tested on: SUDIPGVI (diffuse intrinsic pontine glioma line)
In short: as §1

SUDIPGXIII = tested on: SUDIPGXIII (diffuse intrinsic pontine glioma line)
In short: as §1

Compound | growth inhibition (DIPGX29) | growth inhibition (DIPGX37) | growth inhibition (DIPGX7) | growth inhibition (DIPGX9) | growth inhibition (HGGX39) | growth inhibition (HGGX6) | growth inhibition (HNSC) | growth inhibition (SUDIPGIV) | growth inhibition (SUDIPGVI) | growth inhibition (SUDIPGXIII)
NS(=O)(=O)c1cc2c(cc1Cl)N=C(CSCc1ccccc1)NS2(=O)=O | -2.8% | -0.538% | -2.64% | -1.82% | -3.59% | -4.3% | 3.58% | -1.69% | -6.04% | -0.239%
CN1CCN(C2=Nc3cc(Cl)ccc3Nc3ccccc32)CC1 | 3.8% | 0.486% | 1.02% | -2.02% | 1.24% | 0.753% | -1.26% | -0.494% | -5.31% | -1.11%
Nc1cccc2c1CN(C1CCC(=O)NC1=O)C2=O (configuration not stated) | 0.182% | 0.237% | 4.3% | 2.15% | 4.65% | 4.94% | 4.5% | 1.6% | 2.41% | -0.527%
C[C@H](N[C@@H](CCc1ccccc1)C(=O)O)C(=O)N1CCC[C@H]1C(=O)O | -1.89% | -2.46% | 0.194% | -1.9% | -1.61% | -3.59% | -1.1% | -2.75% | -6.88% | -1.42%
COc1cc2c(cc1OC)C(=O)C(CC1CCN(Cc3ccccc3)CC1)C2 (configuration not stated) | 4.4% | -6.1% | 3.13% | -1.15% | -1.59% | 0.576% | 9.45% | -1.23% | -7.35% | -4.73%
CN(C)C(=N)NC(=N)N | -1.21% | -7.32% | -1.41% | -1.73% | -3.04% | -0.131% | -0.258% | -2.86% | -9.44% | -1.47%
C#CC1(O)CC[C@H]2[C@@H]3CCC4=CC(=O)CC[C@@H]4[C@H]3CC[C@@]21CC (some centres not stated) | -0.0424% | 0.475% | -1.66% | 0.691% | 0.0435% | 0.889% | -0.272% | -0.687% | 1.24% | 1.03%
CC(C)C[C@H](NC(=O)[C@H](Cc1ccccc1)NC(=O)c1cnccn1)B(O)O | 53.3% | 60.7% | 60% | 59.1% | 58.5% | 60.1% | 64.2% | 59.3% | 56.3% | 69.9%
COc1ccc2c(c1)c(CC(=O)O)c(C)n2C(=O)c1ccc(Cl)cc1 | -3.09% | -0.682% | 0.11% | -3.3% | -3.42% | -2.79% | -3.23% | -6.71% | -7.35% | 2.32%
CC(=O)S[C@@H]1CC2=CC(=O)CC[C@]2(C)[C@H]2CC[C@@]3(C)[C@@H](CC[C@@]34CCC(=O)O4)[C@H]12 | 1.45% | 4.15% | 2.4% | 1.65% | 4.84% | 2.78% | 1.61% | 1.73% | 2.19% | 0.862%
CC(=O)Oc1cc(C(F)(F)F)ccc1C(=O)O | -1.87% | -1.02% | -1.55% | -0.552% | -0.882% | 0.0377% | -4.31% | -2.59% | -2.15% | -2.75%
C[N+]1(C)[C@@H]2C[C@@H](OC(=O)C(O)(c3cccs3)c3cccs3)C[C@H]1[C@@H]1O[C@@H]12 | -2.02% | -0.731% | -2.26% | -2.3% | -2.1% | -0.274% | -3.15% | -1.02% | -2.31% | 0.889%
NC(=O)c1cnccn1 | -1.43% | 0.819% | -1.41% | -0.339% | -2.81% | 1.4% | -0.255% | -2.49% | 0.0834% | 1%
Cc1nc(-c2ccc(OCC(C)C)c(C#N)c2)sc1C(=O)O | 0.052% | -0.105% | 1.2% | 1.34% | 2.02% | 3.15% | -1.07% | -0.558% | -0.306% | 1.95%
COC(=O)Nc1nc2cc(C(=O)c3ccc(F)cc3)ccc2[nH]1 | 5.17% | 7.48% | 3.54% | 6.48% | -0.271% | 3.94% | 63.6% | -1.42% | 0.822% | 5.19%
c1ccc(-c2ccc(C(c3ccccc3)n3ccnc3)cc2)cc1 (configuration not stated) | 3.65% | 2.9% | 5.02% | 5.27% | 9.63% | 5.19% | 11.5% | 13.7% | 2.63% | -0.141%
Cc1cc(NC(=O)C2=C(O)c3ccccc3S(=O)(=O)N2C)no1 | -3.22% | -1.66% | -1.69% | -3.17% | -4.59% | -4.04% | 7.58% | -5.37% | -10.5% | -0.431%
COC(=O)[C@H](c1ccccc1Cl)N1CCc2sccc2C1 | -1.33% | -0.314% | -0.551% | -0.762% | -0.681% | -0.144% | -2.08% | -1.84% | 0.653% | 1.29%
Cc1ccc(Nc2nccc(N(C)c3ccc4c(C)n(C)nc4c3)n2)cc1S(N)(=O)=O | 3.74% and 7.46% | 4.99% and 1.63% | 5% and 10.4% | 3.67% and 7.92% | 6.65% and 10.2% | 5.31% and 11.1% | 4.18% and 9.11% | 4.44% and 6.85% | 5.08% and 5.8% | 3.27% and 1.33%
CN(C)C(=O)C(CCN1CCC(O)(c2ccc(Cl)cc2)CC1)(c1ccccc1)c1ccccc1 | 11.2% | 3.96% | 9.47% | 0.4% | 13.9% | 9.1% | 81.6% | 7.8% | 3.43% | 9.15%
Nc1c(CC(=O)O)cccc1C(=O)c1ccccc1 | -1.69% | -2.54% | -0.79% | -0.667% | -0.264% | -1.13% | -2.43% | -5.49% | -5.35% | 1.21%

Compound | growth inhibition (DIPGX29) | growth inhibition (DIPGX37) | growth inhibition (DIPGX7) | growth inhibition (DIPGX9) | growth inhibition (HGGX39) | growth inhibition (HGGX6) | growth inhibition (HNSC) | growth inhibition (SUDIPGIV) | growth inhibition (SUDIPGVI) | growth inhibition (SUDIPGXIII)
CCCCC1=NC2(CCCC2)C(=O)N1Cc1ccc(-c2ccccc2-c2nnn[nH]2)cc1 | 1.91% | 3.8% | 1.68% | 1.47% | 3.35% | 3.43% | 2.66% | -0.0514% | 3.23% | 0.582%
CCCCC(=O)O[C@H]1CC[C@H]2[C@@H]3CCc4cc(O)ccc4[C@H]3CC[C@]12C | 2.95% | 4.39% | 2.96% | 8.03% | 1.99% | -1.05% | 72.8% | 2.52% | -2.97% | 1.55%
CC1=C(CC(=O)O)c2cc(F)ccc2/C1=C\c1ccc([S+](C)[O-])cc1 (configuration not stated) | 1.11% | 1.67% | 0.000497% | 0.866% | 0.763% | 2.31% | -0.224% | 0.82% | 2.02% | 0.292%
NNC(=O)c1ccncc1.Nc1ccc(C(=O)O)c(O)c1 | 0.532% | 2.72% | 1.7% | 2.6% | 2.23% | 1.63% | -0.818% | 0.972% | 3.47% | -1.36%
CC[C@@]1(O)C(=O)OCc2c1cc1n(c2=O)Cc2cc3c(CN(C)C)c(O)ccc3nc2-1 | 12.9% | 21.8% | 37.9% | 51.6% | 40.2% | 17.2% | 53.9% | 48.4% | 7.54% | 4.79%
Nc1ccc(C(=O)O)c(O)c1 | 0.612% | 1.18% | 0.982% | 0.745% | 1.12% | 1.72% | -0.259% | 0.343% | -1.22% | -1.06%
COc1cc2/c(=N/c3ccc(Br)cc3F)nc[nH]c2cc1OCC1CCN(C)CC1 | 11.5% | 2.67% | 4.34% | 7.45% | 11.1% | 10.7% | 9.55% | -1.09% | -4.91% | 0.39%
CCCCCCCCCCCCCCCC[N+](C)(C)C | 27.4% | 41.6% | 34% | 22.2% | 48.6% | 23.6% | 59.5% | 36.8% | 57.8% | 18.1%
Nc1[nH]cnc2ncnc1-2 | -2.79% and 0.888% and 0.703% | -2.72% and -1.28% and 1.74% | -0.783% and 2.97% and -0.884% | -3.07% and 2.41% and -1.07% | -1.64% and 3.54% and 2.19% | -4.48% and -0.101% and -1.37% | – | -2.98% and 0.339% and 0.701% | -1.95% and 3.66% and 1.39% | -0.991% and 0.292% and 0.516%
CC(=O)N1CCN(c2ccc(OCC3COC(Cn4ccnc4)(c4ccc(Cl)cc4Cl)O3)cc2)CC1 (configuration not stated) | 5.63% | 1.48% | 11.2% | 4.81% | 13.3% | 9.98% | 7.8% | 13.7% | 7% | 12%
NC1CCN(c2c(F)cc3c(=O)c(C(=O)O)cn(C4CC4)c3c2Cl)C1 (configuration not stated) | 0.157% | -1.86% | 1.13% | 1.33% | 2.79% | -0.611% | 1.85% | -0.22% | 1.99% | -0.254%
O=C(N[C@H](CO)[C@H](O)c1ccc([N+](=O)[O-])cc1)C(Cl)Cl | -0.766% | 2.12% | -0.167% | -0.0638% | 1.67% | -1.13% | 3.64% | -0.734% | 0.976% | -0.883%
CCN(CC)CC#CCOC(=O)C(O)(c1ccccc1)C1CCCCC1 (configuration not stated) | 7.11% and -0.14% | -0.636% and -1.02% | 8.09% and 5.01% | 1.99% and -2.12% | 4.03% and -0.183% | 1.74% and -0.191% | – | 3.76% and -2.81% | -0.8% and -5.89% | 1.45% and 2.55%
CCOC(=O)C1=C(COCCN)NC(C)=C(C(=O)OC)C1c1ccccc1Cl (configuration not stated) | 15% and 3.31% | 4.6% and -0.383% | 5.13% and -0.147% | 4.27% and -0.283% | 6.07% and -2.96% | 6.22% and 0.934% | – | 1.11% and -4.26% | 3.83% and -2% | 0.181% and 0.61%
CC(C)OC(=O)OCOP(=O)(CO[C@H](C)Cn1cnc2c(N)ncnc21)OCOC(=O)OC(C)C | -0.149% | -0.362% | 0.933% | 1.84% | 4.93% | 2.27% | 0.819% | 0.684% | 0.813% | 1.94%
C[C@@H]1CN(c2c(F)c(F)c3c(=O)c(C(=O)O)cn(C4CC4)c3c2F)C[C@H](C)N1 | -1.92% | -8.88% | -0.67% | -1.75% | 1.32% | -0.41% | 1.66% | -2.13% | -5.84% | -3.56%
COc1ccc(C2C(=O)c3ccccc3C2=O)cc1 | -0.495% | 1.03% | -0.141% | 0.658% | -0.413% | 1.25% | 2.05% | -1.32% | -1.7% | 1.54%
O=c1c(-c2ccc(O)cc2)coc2cc(O)cc(O)c12 | 0.891% | 2.29% | 2.16% | 4.34% | 4.09% | 2.54% | 3.99% | -1.2% | 0.172% | -2.36%
OC(CNCC(O)C1CCc2cc(F)ccc2O1)C1CCc2cc(F)ccc2O1 (configuration not stated) | 4.79% | 3.01% | 2.85% | 4% | 4.24% | 6.9% | 2.72% | 2.21% | -0.86% | 2.62%
O=C1CCc2ccc(OCCCCN3CCN(c4cccc(Cl)c4Cl)CC3)cc2N1 | 4.57% | 3.86% | 4.16% | 4.55% | 5.69% | 3.13% | 22% | 4.8% | 4.51% | 14.8%
